According to PubChem BioAssay:
Records with an inconclusive call do not appear. Activity calls are given as the source filed them.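 How the source made its calls, unless noted: active means inhibition over a set limit, the all-compound mean plus 3 SD, in both replicate runs; inconclusive means over that limit in just one replicate run; inactive means at or under that limit in both runs.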

How the values were obtained:
[1] = Her2 expression decrease, cell viability multiplex – SKBR3 breast tumor cells, AlphaScreen, ATP viability, primary screen (AID 461;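 active means Her2 level under about 52% in both replicate screens, with viability over 70% of control, limit read from the data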;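 on Her2 level: lower value means less Her2 protein in the cells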;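 on viability: percent of carrier control wells set as 100% viability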); conditions: SKBR3 Her2 protein level, 18-24 h, measured here: SKBR3 viability, ATP luminescence, at 10 µM
[2] = molecular target: Receptor tyrosine-protein kinase erbB-2 (Homo sapiens) (UniProt P04626); test: as above; conditions: 18-24 h, at 10 µM, stronger effect = lower value
Sequence of Receptor tyrosine-protein kinase erbB-2 (Homo sapiens) (P04626 whole entry, looked up): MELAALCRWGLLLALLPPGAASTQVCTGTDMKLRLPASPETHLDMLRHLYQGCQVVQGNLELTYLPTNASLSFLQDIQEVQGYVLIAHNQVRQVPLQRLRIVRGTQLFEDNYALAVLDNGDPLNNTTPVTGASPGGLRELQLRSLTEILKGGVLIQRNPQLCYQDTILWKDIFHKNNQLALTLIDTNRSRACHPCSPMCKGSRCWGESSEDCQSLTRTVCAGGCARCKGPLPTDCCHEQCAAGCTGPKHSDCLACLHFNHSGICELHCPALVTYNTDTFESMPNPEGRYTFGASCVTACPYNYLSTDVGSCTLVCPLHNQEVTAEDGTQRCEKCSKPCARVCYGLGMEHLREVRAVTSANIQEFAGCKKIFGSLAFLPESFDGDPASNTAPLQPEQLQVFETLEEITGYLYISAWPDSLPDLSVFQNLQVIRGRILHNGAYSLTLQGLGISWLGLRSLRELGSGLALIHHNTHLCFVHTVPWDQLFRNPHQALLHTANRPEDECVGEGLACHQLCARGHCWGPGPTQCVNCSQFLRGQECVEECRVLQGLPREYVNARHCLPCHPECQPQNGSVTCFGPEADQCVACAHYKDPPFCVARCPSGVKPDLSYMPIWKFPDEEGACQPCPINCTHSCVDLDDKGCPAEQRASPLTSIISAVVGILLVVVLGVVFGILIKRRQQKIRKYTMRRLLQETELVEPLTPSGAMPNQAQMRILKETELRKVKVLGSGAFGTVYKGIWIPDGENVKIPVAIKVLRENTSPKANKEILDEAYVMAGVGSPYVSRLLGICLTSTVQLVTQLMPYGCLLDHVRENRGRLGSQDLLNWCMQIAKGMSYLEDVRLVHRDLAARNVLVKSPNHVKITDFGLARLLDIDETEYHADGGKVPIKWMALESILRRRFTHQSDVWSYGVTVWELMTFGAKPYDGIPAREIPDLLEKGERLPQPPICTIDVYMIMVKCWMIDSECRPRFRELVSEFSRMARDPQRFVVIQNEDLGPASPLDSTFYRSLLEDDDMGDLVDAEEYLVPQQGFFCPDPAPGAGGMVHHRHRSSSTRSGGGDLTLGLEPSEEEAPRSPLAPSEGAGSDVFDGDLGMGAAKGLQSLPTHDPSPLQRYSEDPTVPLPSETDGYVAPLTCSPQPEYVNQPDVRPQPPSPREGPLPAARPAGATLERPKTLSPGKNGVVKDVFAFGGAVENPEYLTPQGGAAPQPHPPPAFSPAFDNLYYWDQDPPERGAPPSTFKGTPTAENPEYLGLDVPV

[3] = reduced viability of SK-BR-3 breast cancer cells – cell-based, 24 h, human, pilot screen (AID 572;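 active means viability at or below 10% of carrier control in both of two separate runs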;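 further: compound exposure lasted between 18 and 24 h rather than exactly 24 h; 100% = carrier-treated control wells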); conditions: SK-BR-3 viability, CellTiter-Glo luminescence, at 10 µM, stronger effect = lower value
[4] = HUVEC growth inhibition – cell-based, human, primary screen (AID 575;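 active means viability at or below 30% in both replicate assays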;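 further: 100% = median of untreated cell wells with 0.1% DMSO on each plate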); conditions: HUVEC proliferation, CellTiter-Glo luminescence, 72 h; at 10 µM; stronger effect = lower value
[5] = H69AR cell proliferation blockers – human, duplicate replicates, primary screen (AID 580;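 active means viability at or under a set limit in both replicates, limit being median viability minus 3 SD, cut at about 48% in these data, passing the limit was not always enough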;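 further: 100% = mean luminescence of untreated wells and 0% = no signal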); conditions: H69AR lung tumor cells viability, ATP luminescence, 72 h; at 10 µM; stronger effect = lower value
[6] = MRP1 drug-resistance reversers in H69AR cells – cell-based, doxorubicin co-treatment, pilot screen (AID 601;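 active means viability loss from added drug above about 55%, and viability with drug at most 40%, in both replicates, limit read from the data, passing the limit was not always enough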); conditions: CellTiter-Glo, 72 h, at 10 µM; for differential viability (reversal): stronger effect = higher value
[7] = yeast transport mutant growth inhibition pilot in 384-well plates, post-Golgi transport modulator project (AID 636; in the data active means inhibition above about 31%); conditions: absorbance 615 nm, about 18 h, stronger effect = higher value
[8] = growth suppression of yeast trafficking mutant, preliminary HTS, modulators of trafficking downstream of Golgi apparatus project, 1536-format plate, OD 615 nm (AID 637; in the data active means inhibition above about 30%); conditions: yeast transport mutant growth, absorbance 615 nm, 18 h; stronger effect = higher value
[9] = S. cerevisiae growth inhibition in permissive medium (OD615), pilot counter-assay for S. cerevisiae lifespan shortening project, permissive growth control (AID 705;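 active means growth inhibition above 25% in both replicates, a cutoff set 3 SD above the mean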); conditions: OD615, 24 h, at 10 µM, stronger effect = higher value
[10] = S. cerevisiae growth inhibition in restrictive medium, OD615, pilot screen, restrictive growth control, yeast lifespan reduction project (AID 706;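 active means growth inhibition above a set limit, 3 SD over mean compound inhibition, in both replicates, cut at about 43% in these data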;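 further: modified DeaD lifespan yeast strain shifted to restrictive glucose medium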); conditions: OD615, 48 h, at 10 µM, stronger effect = higher value
[11] = doxorubicin toxicity protection in MRP-1 cells – H69AR cells, CellTiter-Glo, duplicate, MRP-1 activator project, pilot screen (AID 807;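 active means viability increase at or above a cutoff of the median across tested compounds plus 3 SD, cut at about 8.5% in these data, passing the limit was not always enough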;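 further: compound pretreatment 18-22 h then 72 h combined with doxorubicin; 0% = doxorubicin alone and 100% = vehicle without doxorubicin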); conditions: H69AR viability with doxorubicin, CellTiter-Glo luminescence; at 10 µM; stronger effect = higher value
[12] = viability of HCT116 without oncogenic beta-catenin – human colon tumor cells, pilot screen (AID 823;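 active means cell viability at or below a set limit in both duplicate runs, the limit being the all-compound median minus 4 SD, cut at about 23% in these data, passing the limit was not always enough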;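 further: 0% = wells killed by 20 µM Hyamine and 100% = untreated DMSO cell wells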); conditions: HCT116 beta-catenin knockout viability, CellTiter-Glo, 60 h; at 10 µM; stronger effect = lower value
[13] = viability of PTEN-null HCT116 cells – cell-based, HCT116 clonal line, CellTiter-Glo, pilot screen (AID 824;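 active means viability at or below 27.92% in each of two runs, the all-compound median minus 4 SD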;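 further: 0% = 20 µM Hyamine control and 100% = vehicle cell control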); conditions: HCT116 PTEN-deleted viability, 60 h, at 10 µM, stronger effect = lower value
[14] = RAM pathway blockade in budding yeast – dse1pr::URA3 reporter, 5-FOA selection, pilot screen (AID 869);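 further: 0% = DMSO wells with no growth and 100% = 10 µM 1-NA-PP1 with full growth; RAM network block rescues cells from 5-FOA so hits raise OD615 growth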; conditions: S. cerevisiae dse1pr::URA3 5-FOA growth, OD615, 2 d; at 10 µM; stronger effect = higher value; strain carries analog-sensitive mutant Cbk1 kinase
[15] = RAM signaling pathway blockade in yeast – S. cerevisiae, Pdr1DBD-CYC8 efflux-inhibited sensitized strain, primary screen (AID 1298;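 active means RAM network inhibition above 8.4% in each of two replicates, 3 SD over the compound average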;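 further: 0% = DMSO untreated cells without growth and 100% = 10 µM 1-NA-PP1 full growth; higher means more yeast growth rescued from 5-FOA killing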); conditions: S. cerevisiae cbk1-as DSE1-URA3 strain, 5-FOA growth OD615, 2 d; at 50 µM; stronger effect = higher value
[16] = H69AR cells + 2 uM doxorubicin, measured here: viability with 2 uM doxorubicin, stronger effect = lower value
[17] = H69AR cells, compound alone cytotoxicity

| Compound | viability [1] | Her2 level [2] | viability [3] | viability [4] | viability [5] | differential viability (reversal) ([6]; H69AR cells + 2 uM doxorubicin) | viability [6, 16] | viability [6, 17] | inhibition [7] | inhibition [8] | growth inhibition [9] | growth inhibition [10] | viability increase [11] | viability [12] | viability [13] | inhibition [14] | RAM network inhibition [15] |
| --- | --- | --- | --- | --- | --- | --- | --- | --- | --- | --- | --- | --- | --- | --- | --- | --- | --- |
| COc1ccccc1Oc1ccc(S(=O)(=O)N2CCOCC2)cc1S(=O)(=O)N1CCOCC1 | 86.5% | 121% (inactive) | 86.5% (inactive) | 101% (inactive) | 83.6% (inactive) | -4.58% (inactive) | 88.1% | 83.6% | -0.77% (inactive) | -6.67% (inactive) | -16.4% (inactive) | -21.3% (inactive) | -0.17% (inactive) | 93.6% (inactive) | 98.3% (inactive) | 2.41% (inactive) | 4.3% (inactive) |
| COc1ccccc1S(=O)(=O)Cc1ccc(C(=O)N2CCN(c3ccc(C)cc3)C(C)C2)o1 (stereo not drawn) | 82.5% | 64.5% (inactive) | 82.5% (inactive) | 52.4% (inactive) | 7.92% (active) | -48.4% (inactive) | 56.3% | 7.92% | -1.07% (inactive) | 1.64% (inactive) | 4.27% (inactive) | -15.2% (inactive) | -6.26% (inactive) | 43.2% (inactive) | 36.8% (inactive) | 0.41% (inactive) | 5.28% (inactive) |
| CC1CCC(NC(=O)C2(C)CCC(=O)N2Cc2cccnc2)CC1 (stereo not drawn) | 97% | 114% (inactive) | 97% (inactive) | 102% (inactive) | 78.6% (inactive) | -8.95% (inactive) | 87.5% | 78.6% | 2.18% (inactive) | -5.17% (inactive) | -12.3% (inactive) | -10.1% (inactive) | 1.23% (inactive) | 107% (inactive) | 98.3% (inactive) | 0.41% (inactive) | 1.87% (inactive) |
| CC1CCN(S(=O)(=O)c2cccc(C(=O)Nc3ccccn3)c2)CC1 | 86% | 104% (inactive) | 86% (inactive) | 86.7% (inactive) | 94.3% (inactive) | -2.55% (inactive) | 96.8% | 94.3% | 4.1% (inactive) | 1.83% (inactive) | 8.12% (inactive) | 3.79% (inactive) | -1.96% (inactive) | 93.9% (inactive) | 97.7% (inactive) | -0.08% (inactive) | 4.54% (inactive) |
| Cc1sc2nc(SCC(=O)NCCO)n(C)c(=O)c2c1C | 91% | 108% (inactive) | 91% (inactive) | 104% (inactive) | 88% (inactive) | -6.7% (inactive) | 94.7% | 88% | 0.77% (inactive) | -8.33% (inactive) | -9.24% (inactive) | -20.8% (inactive) | -1.81% (inactive) | 105% (inactive) | 94.6% (inactive) | 3.88% (inactive) | 2.59% (inactive) |
| CCc1cc2c(=O)c(-c3nc4ccccc4[nH]3)coc2c(CN2CCC(C)CC2)c1O | 96% | 116% (inactive) | 96% (inactive) | 99.1% (inactive) | 82.6% (inactive) | 0.66% (inactive) | 82% | 82.6% | -1.03% (inactive) | 1.83% (inactive) | 6.25% (inactive) | 18.5% (inactive) | -2.14% (inactive) | 92.3% (inactive) | 85.6% (inactive) | -0.2% (inactive) | -2.41% (inactive) |
| O=C(CCN1C(=O)c2ccccc2C1=O)Nc1ccc(F)cc1 | 108% | 76% (inactive) | 108% (inactive) | 116% (inactive) | 104% (inactive) | 12.9% (inactive) | 90.6% | 104% | -1.95% (inactive) | -7% (inactive) | -8.49% (inactive) | -11.6% (inactive) | 3.01% (inactive) | 107% (inactive) | 110% (inactive) | 1.6% (inactive) | -0.26% (inactive) |
| CCOc1ccc(N(CC(=O)NC2CCCC(C)C2C)S(=O)(=O)c2c(C)noc2C)cc1 (stereo not drawn) | 89.5% | 81.5% (inactive) | 89.5% (inactive) | 64.3% (inactive) | 73.1% (inactive) | 6.81% (inactive) | 66.3% | 73.1% | 1.41% (inactive) | 13.5% (inactive) | -9.98% (inactive) | -14.4% (inactive) | -1.09% (inactive) | 82.8% (inactive) | 83.6% (inactive) | 0.98% (inactive) | 6.62% (inactive) |
| CCN(CC)C(=O)Cn1ncc2c1-c1ccccc1OC2 | 84.5% | 112% (inactive) | 84.5% (inactive) | 98.3% (inactive) | 100% (inactive) | 15.7% (inactive) | 84.7% | 100% | -0.64% (inactive) | 1.33% (inactive) | -13.3% (inactive) | -11.6% (inactive) | 0.84% (inactive) | 105% (inactive) | 100% (inactive) | 2.26% (inactive) | -2.31% (inactive) |
